Data: PubChem BioAssay (NCATS)
Values joined by “and” are separate entries in the source; they are usually repeats but may differ in a detail not shown here. Equal values may be shown once. Inconclusive results are not listed. Entries that show only a call come without a potency. A number with no mark means an inactive call. Active and inactive are the calls of the source. Calls come from the whole dose curve; as a rule, active = well fitted inhibition curve with a large enough effect; inconclusive = small, poorly fitted or top-dose-only effect; inactive = flat fitted curve, though single readings scatter.

tested on: MCC-26; assay: qHTS assay to identify novel small-molecules to repurpose for Merkel cell carcinoma treatment (AID 1296009); conditions: MCC and control cell lines, CellTiter-Glo viability, 72 h; series mostly up to 46 µM; activity change, negative = cytotoxicity: at the top concentration; note: nearly all actives have a fitted effect of over 60% in size
Text: MCC is a rare and aggressive neuroendocrine skin cancer with limited treatment options. Approximately 80% of MCCs have the Merkel cell polyomavirus (MCPyV) DNA integrated into the host genome (virus-positive: VP-MCC) and viral oncogenes drive oncogenesis. The remaining MCCs are virus-negative (VN-MCC) and are caused by UV mutagenesis. To identify novel treatments for VP-MCC and/or VN-MCC we screened three VP-MCC cell lines (WAGA, MKL-1, MKL-2), three VN-MCC cell lines (MCC-13, MCC-26, UISO), and four immortalized, non-transformed control cell lines (HaCaT, HEK293T, CRL7250, NIH-3T3) against ~2,400 compounds in the NCGC Pharmaceutical Collection (NPC) and ~1,900 compounds in the Mechanism Interrogation PlatE (MiPE). Using cell viability as a readout (CellTiter-Glo assay) we found both overlapping and distinct drugs that can be repurposed for the treatment of VP-MCC and VN-MCC.
A high-throughput screen was conducted in 1536-well white flat bottom plates (Corning) on a Kalypsys robotic system. Cell lines WAGA, MKL-1, MKL-2, MCC-13, MCC-26, UISO, HaCaT, HEK293T, CRL7250, and NIH-3T3 were screened against 2 small molecule annotated drug libraries NPC and MIPE in dose response (8 and 11 pt. respectively) measuring cell viability after 72 hours of incubation. […] A 1,536 pintool (Kalypsys) was used to transfer 23 nL of compound in DMSO to the 1,536-well assay plates. After 72 hr incubation at 37 degree celsius, 2.5 uL of CellTiter-Glo (Promega) was dispensed into each well using a BiorapTR. Plates were incubated at room temperature for 10 min, transferred to a ViewLux (PerkinElmer) and the luminescence was recorded using an exposure time of 2 seconds. Relative luminescence units (RLUs) were normalized to in-plate controls (no cells as a positive (cytotoxicity) control, DMSO as negative control) and the normalized data was processed using NCATS in-house software.
Potency is the fitted concentration of half-maximal effect.

| SMILES | Potency | activity change, negative = cytotoxicity |
| --- | --- | --- |
| Cc1c(OCC(F)(F)F)ccnc1CS(=O)c1nc2ccccc2[nH]1 (stereo not given) | inactive |  |
| CCOC(=O)C1=C(O)C(=O)N(Cc2ccccc2)C1 |  | -3.25% |
| Cc1cccc(CN2CCN(C(c3ccccc3)c3ccc(Cl)cc3)CC2)c1 (stereo not given) | inactive |  |
| CS(=O)(=O)OCCCCOS(C)(=O)=O | inactive |  |
| CCC(C)(Oc1ccc(C2(c3ccc(OC(C)(CC)C(=O)O)cc3)CCCCC2)cc1)C(=O)O (stereo not given) |  | -3.98% |
| Cc1cc(Cl)ccc1OCCCC(=O)NO |  | -1.02% |
| O=C(NC(Cc1cc(=O)[nH]c2ccccc12)C(=O)O)c1ccc(Cl)cc1 (stereo not given) | inactive |  |
| CC(S)C(=O)NCC(=O)O (stereo not given) | inactive |  |
| Nc1cc(C(Cl)=C(Cl)Cl)c(S(N)(=O)=O)cc1S(N)(=O)=O | inactive |  |
| O=c1oc2cc(O)ccc2s1 |  | 3.22% |
| Nc1ccn([C@@H]2O[C@H](CO)[C@@H](O)C2O)c(=O)n1 (stereo not given in full) |  | -11.2% |
| CNC[C@@H](O)[C@@H](O)[C@H](O)[C@H](O)CO |  | 0.483% |
| COc1c(O)cc2c(c1O)[C@@H]1O[C@H](CO)[C@@H](O)[C@H](O)[C@H]1OC2=O |  | 3.35% |
| CCOC(=O)C1=C[C@@H](OC(CC)CC)[C@H](NC(C)=O)[C@@H](N)C1 |  | 3.2% |
| COC1=C(OC)C(=O)C(CCCCCCCCCCO)=C(C)C1=O | inactive |  |
| Cc1ccc(C(=O)c2cc(O)c(O)c([N+](=O)[O-])c2)cc1 | inactive |  |
| CC1=C(C)C(=O)C(C(CCCCCC(=O)O)c2ccccc2)=C(C)C1=O (stereo not given) | inactive |  |
| Nc1ccc(S(N)(=O)=O)cc1 | inactive |  |
| Nc1nc(Cl)nc2c1ncn2[C@H]1C[C@H](O)[C@@H](CO)O1 |  | -20.3% |
| N=C(N)c1ccc2cc(OC(=O)c3ccc(N=C(N)N)cc3)ccc2c1 | inactive |  |

| SMILES | Potency | activity change, negative = cytotoxicity |
| --- | --- | --- |
| O=C(CCc1ccc(O)cc1)c1c(O)cc(O)cc1O |  | -13.6% |
| O=c1c(O)c(-c2cc(O)c(O)c(O)c2)oc2cc(O)cc(O)c12 |  | -0.28% |
| Cc1cccc(C#Cc2ccccc2)n1 |  | -3.14% |
| CC(C)c1nc(CN(C)C(=O)N[C@H](C(=O)N[C@@H](Cc2ccccc2)C[C@H](O)[C@H](Cc2ccccc2)NC(=O)OCc2cncs2)C(C)C)cs1 | inactive |  |
| CCN(CC)C(=S)SSC(=S)N(CC)CC | 1.48 µM (active) and 596 nM (active) |  |
| CC(C)c1ccc2oc3nc(N)c(C(=O)O)cc3c(=O)c2c1 | inactive |  |
| Clc1ccc(C(Cn2ccnc2)OCc2c(Cl)cccc2Cl)c(Cl)c1 (stereo not given) | inactive |  |
| O=C1CCc2ccc(OCCCCN3CCN(c4cccc(Cl)c4Cl)CC3)cc2N1 | inactive |  |
| O=C(NCC1CCCCN1)c1cc(OCC(F)(F)F)ccc1OCC(F)(F)F (stereo not given) | inactive |  |
| Oc1ccc(OCc2ccccc2)cc1 | inactive |  |
| C[C@@H](N)C1CCC(C(=O)Nc2ccncc2)CC1 (stereo not given in full) |  | -6.38% |
| Cc1ccc(S(=O)(=O)NC(=O)NN2CC3CCCC3C2)cc1 (stereo not given) | inactive |  |
| O=c1ccc2ccc(O)c(O)c2o1 |  | -0.915% |
| C[Se]CCC(N)C(=O)O (stereo not given) |  | -9.19% [at 92.7 µM] |
| COC(=O)C1=C(C)NC(C)=C(C(=O)OC(C)C)C1c1cccc2nonc12 (stereo not given) | inactive |  |
| O=C(NOCC1CC1)c1ccc(F)c(F)c1Nc1ccc(I)cc1Cl | inactive |  |
| COc1cc2c(N3CCN(C(=O)Nc4ccc(OC(C)C)cc4)CC3)ncnc2cc1OCCCN1CCCCC1 | inactive |  |
| N=C(N=C(N)N)N1CCOCC1 | inactive |  |
| O=C(O)CCNC(=O)c1ccc(N=Nc2ccc(O)c(C(=O)O)c2)cc1 | inactive |  |
| O=c1c(O)c(-c2ccc(O)cc2O)oc2cc(O)cc(O)c12 |  | 6.01% |
